Laboratory results published in the supplement of paper PMC10646978.
± gives the standard deviation.

Assays:
Details in all cases: modulator concentration 10 µM
[1] = test system: RAW-Dual (murine macrophage reporter line); assay: NF-kB reporter (SEAP) activity fold change vs agonist alone; higher = enhanced NF-kB activity
Summary of the method: (§1)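 RAW-Dual murine macrophage reporter cells were plated at 50 000 per well in 384-well plates, pin-transferred compound to 10 μM final, and pre-incubated for 1 hour at 37 °C before a PRR agonist was added and the cells incubated overnight. NF-κB activity was read from supernatant SEAP with QUANTI-Blue at 620 nm absorbance, and IRF activity from Lucia luciferase with QUANTI-Luc by luminescence. Each signal was expressed as fold change by dividing by the mean agonist-only control on the same plate. Two replicate plates were averaged, with errors obtained by propagation.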

[2] = test system: RAW-Dual (murine macrophage reporter line); assay: IRF reporter (Lucia luciferase) activity fold change vs agonist alone; higher = enhanced IRF activity
Summary of the method: as §1

[3] = test system: RAW-Dual (murine macrophage reporter line); assay: viability score (confluency relative to resting cells, overnight) (fraction); higher = more viable, active = viable (0.7 or more)
Summary of the method: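 RAW-Dual macrophages in 384-well plates were incubated overnight with compound, final concentration 10 μM. Confluency images from IncuCyte were processed in IncuCyte software into two masks covering all imaged wells. The viability score is each well's confluency relative to resting cells, and a compound met the cutoff when both masks exceeded 70% of resting cells.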

[4] = agonist: CpG ODN 1826 0.5 ug/mL

| Compound | NF-kB reporter [1, 4] | NF-kB reporter ([1]; agonist: LPS 0.1 ug/mL) | NF-kB reporter ([1]; agonist: MPLA […]) | IRF reporter ([2]; agonist: 3'3'-cGAMP 10 ug/mL) | IRF reporter ([2]; agonist: LPS 0.1 ug/mL) | IRF reporter ([2]; agonist: MPLA […]) | viability score [3] |
| --- | --- | --- | --- | --- | --- | --- | --- |
| CC(C)c1ccccc1NS(=O)(=O)c1ccccc1 | 0.866 ± 0.072 | 0.766 ± 0.039 | 1.05 ± 0.11 | 1.08 ± 0.066 | 1.4 ± 0.089 | 1.53 ± 0.16 | 0.857 (active) |
| Cc1cc(C(=O)Nc2nnc(-c3ccc(F)cc3)o2)n(C)n1 | 0.915 ± 0.1 | 0.985 ± 0.084 | 1.1 ± 0.064 | 0.929 ± 0.059 | 1.18 ± 0.24 | 1.22 ± 0.5 | 0.873 (active) |
| O=C(Nc1cc(C(F)(F)F)cc(C(F)(F)F)c1)c1cccc(Br)c1 | 1 ± 0.09 | 1.02 ± 0.079 | 0.911 ± 0.074 | 0.935 ± 0.028 | 1.55 ± 0.27 | 1.19 ± 0.26 | 1.01 (active) |
| O=C(Oc1ccc(Cl)c2cccnc12)c1cccc(Cl)c1 | 0.981 ± 0.16 | 1.05 ± 0.093 | 0.926 ± 0.11 | 0.994 ± 0.032 | 1.41 ± 0.21 | 1.45 ± 0.15 | 1 (active) |
| COc1ccc(N2CCN(C(=O)Cc3csc(NC(=O)Nc4ccccc4OC)n3)CC2)cc1 | 0.911 ± 0.069 | 1.03 ± 0.1 | 0.884 ± 0.036 | 0.784 ± 0.043 | 0.922 ± 0.073 | 0.48 ± 0.042 | 0.983 (active) |
| CN(C)CC(c1ccc(O)cc1)C1(O)CCCCC1 (centres undefined) | 0.971 ± 0.16 | 1.07 ± 0.26 | 0.893 ± 0.054 | 0.897 ± 0.045 | 1.44 ± 0.32 | 1.17 ± 0.092 | 0.992 (active) |
| Cl.Cl.Fc1ccc(C(c2ccc(F)cc2)N2CCN(CC=Cc3ccccc3)CC2)cc1 | 0.834 ± 0.063 | 0.999 ± 0.065 | 1.15 ± 0.029 | 0.956 ± 0.089 | 0.896 ± 0.051 | 1.1 ± 0.16 | 0.996 (active) |
| CC1SC(c2ccccc2)NC1=O (centres undefined) | 1.04 ± 0.08 | 1.06 ± 0.065 | 0.952 ± 0.055 | 0.791 ± 0.026 | 1.42 ± 0.098 | 1.2 ± 0.12 | 0.999 (active) |
| CC(C)CN(CC(O)C(Cc1ccccc1)NC(=O)OC1COC2OCCC12)S(=O)(=O)c1ccc(N)cc1 (centres undefined) [Prestw-1802] | 1.53 ± 0.34 | 1.52 ± 0.14 | 1.84 ± 0.15 | 0.872 ± 0.069 | 0.827 ± 0.22 | 0.953 ± 0.14 | 0.981 (active) |
| CN(C)CC/C=C1/c2ccccc2Sc2ccc(Cl)cc21 | 0.942 ± 0.058 | 1.02 ± 0.085 | 1.08 ± 0.078 | 0.925 ± 0.043 | 1.08 ± 0.19 | 1.23 ± 0.38 | 1.02 (active) |
| O=C1OC(c2ccc3ccccc3c2)=NC1=Cc1ccc(Cl)c([N+](=O)[O-])c1 | 0.973 ± 0.079 | 1.07 ± 0.067 | 0.881 ± 0.053 | 0.976 ± 0.03 | 1.53 ± 0.14 | 1.16 ± 0.2 | 1.01 (active) |
| O=[N+]([O-])c1ccc(CSc2nc3ccccc3[nH]2)cc1 | 0.971 ± 0.076 | 0.87 ± 0.048 | 1.01 ± 0.024 | 0.834 ± 0.048 | 1.02 ± 0.13 | 1.12 ± 0.11 | 0.995 (active) |
| CCC1(CC)Cc2ccccc2C(CC(=O)N2CCOCC2)=N1.O=S(=O)(O)O | 0.627 ± 0.058 | 1.13 ± 0.072 | 1.16 ± 0.096 | 0.601 ± 0.044 | 0.964 ± 0.074 | 1.16 ± 0.21 | 0.829 (active) |
| COCCN1C(=O)CN(C2CCN(Cc3cc(OC)cc(OC)c3)CC2)C1=O | 0.918 ± 0.047 | 1.14 ± 0.11 | 0.881 ± 0.04 | 0.979 ± 0.051 | 1.09 ± 0.12 | 1.13 ± 0.13 | 1.01 (active) |
| CCOC(=O)c1ccc(-c2ccc(C=C(C#N)C(=O)Nc3ccc(F)cc3)o2)cc1 | 0.979 ± 0.09 | 1.08 ± 0.063 | 1.05 ± 0.068 | 0.929 ± 0.042 | 1.29 ± 0.25 | 1.06 ± 0.14 | 1.01 (active) |
| COc1cccc2c1C(=O)c1c(O)c3c(c(O)c1C2=O)C[C@@](O)(C(=O)CO)C[C@@H]3O[C@H]1C[C@H](N)[C@H](O)[C@H](C)O1 [Prestw-438] | 0.123 ± 0.007 | 0.0747 ± 0.019 | 0.112 ± 0.0071 | 0.03 ± 0.0031 | 0.0425 ± 0.0034 | 0.0335 ± 0.0064 | 0.114 (inactive) |
| CCN1CCCC1CNC(=O)c1cc(S(N)(=O)=O)ccc1OC (centres undefined) | 1.01 ± 0.11 | 1.06 ± 0.07 | 0.992 ± 0.052 | 1.02 ± 0.11 | 0.982 ± 0.11 | 0.865 ± 0.068 | 1 (active) |
| C=C1CCN([C@H](C)[C@](O)(Cn2cncn2)c2ccc(F)cc2F)CC1 | 1.21 ± 0.12 | 0.941 ± 0.11 | 0.986 ± 0.095 | 1.19 ± 0.054 | 1.73 ± 0.16 | 1.3 ± 0.15 | 0.134 (inactive) |
| CC(=NNC(=O)CSc1nc2ccccc2n1Cc1ccccc1)c1ccc(Cl)cc1 | 0.846 ± 0.068 | 0.923 ± 0.089 | 1 ± 0.1 | 0.979 ± 0.046 | 1.4 ± 0.081 | 1.36 ± 0.16 | 1.02 (active) |
| Oc1ccc(C=NCc2ccccc2)cc1 | 1.11 ± 0.12 | 1.08 ± 0.079 | 1.04 ± 0.038 | 0.921 ± 0.11 | 0.999 ± 0.05 | 1.06 ± 0.19 | 1 (active) |
| O=C(O)C=C(CC(=O)O)C(=O)O | 1.02 ± 0.084 | 1.05 ± 0.074 | 0.946 ± 0.021 | 0.996 ± 0.12 | 0.971 ± 0.038 | 0.983 ± 0.092 | 1 (active) |
| Cc1cc2c(C)cc[n+](CCCS(=O)(=O)[O-])c2cc1C | 0.942 ± 0.078 | 1.05 ± 0.066 | 0.918 ± 0.059 | 0.946 ± 0.038 | 1.42 ± 0.09 | 1.3 ± 0.22 | 1 (active) |
| COc1ccc([C@H]2CNC(=O)C2)cc1OC1CCCC1 | 2.61 ± 0.4 | 2.21 ± 0.38 | 1.9 ± 0.14 | 0.902 ± 0.039 | 1.03 ± 0.22 | 1.41 ± 0.15 | 0.982 (active) |
| CC(C)NC[C@H](O)COc1ccc(CCOCC2CC2)cc1.Cl | 1.15 ± 0.1 | 1.07 ± 0.16 | 1.11 ± 0.037 | 0.871 ± 0.11 | 0.987 ± 0.09 | 0.868 ± 0.12 | 1 (active) |
| COc1cccc(C2Nc3ccccc3-c3nnc(SC)nc3O2)c1OCC(=O)O (centres undefined) | 0.989 ± 0.099 | 0.988 ± 0.054 | 0.864 ± 0.082 | 1.03 ± 0.068 | 1.65 ± 0.11 | 1.24 ± 0.076 | 1 (active) |
| Cc1cccc(CS(=O)(=O)N2CCC(S(=O)(=O)c3nccn3C)CC2)c1 | 1.04 ± 0.078 | 1.02 ± 0.082 | 0.983 ± 0.038 | 1.04 ± 0.088 | 0.979 ± 0.089 | 1.05 ± 0.12 | 0.998 (active) |
| Cl.OC(CC#CCN1CCCC1)(c1ccccc1)c1ccccc1 | 0.726 ± 0.13 | 1.08 ± 0.086 | 0.967 ± 0.074 | 0.748 ± 0.019 | 1.28 ± 0.15 | 1.42 ± 0.17 | 0.597 (inactive) |
